# In the library only some 1.6% were active in any assay of this set; here they are far more common.
# HTR5A inv ag: HTR5A inverse agonism, opioid heterodimer counter-screen. 340,000 tested, 0.083% active. inhibition, % at 9.3 µM. HTR5A cell line, luminescence. AID 504634; in the data active = inhibition mostly above about 23%, no sharp cut-off; inactive = mostly below about 18%;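 note: 0% = cells with DMSO and 100% = no-cell wells with DMSO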
# m5-HT2A agonist: mouse HTR2A agonism via beta-arrestin recruitment | P35363 | CHO-K1 mHTR2A beta-arrestin complementation, luminescence; percent of 30 µM serotonin response | activation, % at 7.6 µM | 360,000 tested, 0.66% active | AID 624169;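 active = activation above a run cutoff, the mean activation of all tested compounds plus 3 SD, cut at about 14% in these data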;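 note: 0% = plate median of compound wells and 100% = 30 µM serotonin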
# Target sequence (P35363 whole entry, looked up): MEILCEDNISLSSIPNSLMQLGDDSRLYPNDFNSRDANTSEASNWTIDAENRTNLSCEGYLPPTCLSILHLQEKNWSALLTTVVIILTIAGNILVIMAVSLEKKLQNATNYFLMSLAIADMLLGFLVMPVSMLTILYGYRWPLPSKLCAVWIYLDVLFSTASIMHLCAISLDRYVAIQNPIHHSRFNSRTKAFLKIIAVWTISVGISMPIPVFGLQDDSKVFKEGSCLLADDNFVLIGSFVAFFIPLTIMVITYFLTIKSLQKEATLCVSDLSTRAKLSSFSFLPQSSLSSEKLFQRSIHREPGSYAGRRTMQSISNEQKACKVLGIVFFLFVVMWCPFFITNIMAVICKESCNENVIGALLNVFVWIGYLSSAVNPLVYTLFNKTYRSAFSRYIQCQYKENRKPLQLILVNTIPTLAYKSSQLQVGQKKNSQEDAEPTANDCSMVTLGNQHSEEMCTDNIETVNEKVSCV
# HTR5A ag ctr: activates human HTR5A in OPRM1-OPRD1 agonist counter-screen | P47898 | HTR5A agonist assay, luminescence, cell-based | activation, % at 9.3 µM | 340,000 tested, 0.61% active; in the data active = activation mostly above about 9.5%, no sharp cut-off; inactive = mostly below about 7.6%;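 note: 0% = cells with vehicle only and 100% = reference agonist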
# MOR-DOR ag: agonists of human mu-delta opioid receptor heterodimerization | P35372+P41143 | cells, OPRM1-OPRD1 heterodimerization, luminescence | activation, % at 9.3 µM | 340,000 tested, 0.3% active | AID 504326; in the data active = activation above about 18%;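 note: 0% = vehicle-treated cells and 100% = reference agonist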
# OPRM1-OPRD1 inv: mu-delta opioid heterodimer inverse agonism; P35372+P41143; 340,000 tested, 0.21% active; cell-based MOR-DOR heterodimer luminescence; AID 504357; inhibition, % at 9.3 µM; in the data active = inhibition above about 22%, passing the limit was not always enough;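 note: 0% = cells with DMSO and 100% = wells without cells with DMSO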
# The depositor's hits bear a star; i = inactive; nt = not tested or not shown.
SMILES,HTR5A inv ag,m5-HT2A agonist,HTR5A ag ctr,MOR-DOR ag,OPRM1-OPRD1 inv
Cc1cc(C)nc(/N=C(\N)N2CCc3ccccc32)n1,24,2,3,-1,3
O=C(Nc1ccc(CN2CCOCC2)cc1)c1ccc(Cl)cc1,-3,-4,1,1,-5
Cc1cc(-n2c(SCC(=O)NCCC3=CCCCC3)nc3n[nH]c(C)c3c2=N)ccc1Cl,-47,2,31*,29*,-151
COc1ccc(-c2cc(C(=O)N3CCN(c4ccccc4)CC3)no2)cc1,-13,4,5,0,-1
Clc1ccc(/C=C/c2nc3ccccc3[nH]2)cc1,-23,-4,8,3,-12
COc1cc2ncnc(NCc3cccc(F)c3F)c2cc1OC,-33,-11,9.2*,2,-9
C/C(=N\NS(=O)(=O)c1ccc(C)cc1)c1cccs1,-5,3,2,-2,10
O=C(NC(c1ccccc1)c1c(O)ccc2ccccc12)c1ccccc1Cl (stereo not drawn),1,6,11*,10,-55
CC1(C)CC(=O)C/C(=N\NC(=O)C2C3CCCCC32)C1 (stereo not drawn),-2,1,1,-3,16
O=C(CSc1n[nH]c(-c2cccs2)n1)N1CCN(S(=O)(=O)c2ccc3ccccc3c2)CC1,11,1,9.8*,4,-23
C/C(=N/NS(=O)(=O)c1ccccc1)c1c[nH]c2ccccc12,-44,5,12*,-1,8
COc1ccc(CCNC(=O)c2c(-c3ccccc3Cl)noc2C)cc1,-22,-4,10,-1,5
O=C(NCCc1c[nH]c2ccccc12)C(=O)NCC1OCCN1S(=O)(=O)c1ccc(F)cc1 (stereo not drawn),-35,5,11,0,0
Cc1ccccc1C(=O)O/N=C(\N)c1ccncc1,10,-2,-4,4,-32
Cc1ccc2nc(/C(C#N)=C\c3ccc([N+](=O)[O-])o3)[nH]c2c1,-182,12,105*,575*,i
CC12CCC(C(=O)N(CSC(=S)N/N=C\c3ccccc3)C1=O)C2(C)C (stereo not drawn),-11,-2,10*,1,-4
c1ccc2c(c1)Oc1ccccc1S2,-52,-5,13*,-3,17
O=C(CCC(=O)OCc1ccc([N+](=O)[O-])cc1)Nc1ccccc1Cl,14,-1,-6,-4,19
Nc1cc(=O)nc(SCC(=O)N(C2CCCCC2)C2CCCCC2)n1-c1ccccc1,-12,-3,13*,3,-17
Cc1cc(=O)cc(C)n1-c1ccc(F)cc1F,30,6,0,-2,12
C[C@H]1CC[C@]2(O[C@@H](CCO)C[C@H](O)[C@H]2O)O1,-12,-5,1,-3,17
Cc1cc(=O)oc2cc(OCC(=O)Nc3ccc(N4CCC(C)CC4)cc3)ccc12,-36,1,11*,16,-83
COc1ccccc1N=C(C)C1=C(O)CC(c2ccccc2)CC1=O (stereo not drawn),-59,-3,8.9*,0,1
Cc1[nH]nc2nc(SCC(=O)NCCC3=CCCCC3)n(-c3ccc(Br)cc3)c(=N)c12,-56,-5,15*,25*,-124
Cc1ccc(P(=O)(CSC(=N)N)c2ccc(C)cc2)cc1,-6,3,7,-4,19
SMILES,HTR5A inv ag,m5-HT2A agonist,HTR5A ag ctr,MOR-DOR ag,OPRM1-OPRD1 inv
CC(=O)c1ccc(NC(=O)N2CCCC(C(=O)c3ccc4c(c3)OCO4)C2)cc1 (stereo not drawn),-29,1,11*,2,-11
Cc1cccc(C)c1OCC(=O)NC1CC1,-6,-1,3,-2,9
CCSc1nsc(NC(=O)Nc2ccccc2Cl)n1,-18,-2,5,7,-35
CCOc1ccc(/C=N/NC(=O)C(=O)N2CCCCCC2)c2ccccc12,-12,0,2,-1,7
CN(C(=O)c1ccc(NC(=O)Cc2ccc(NC(=O)C3CCCN(C(=O)c4ccccc4)C3)cc2)cc1)C1CCCC1 (stereo not drawn),-26,12,7,0,2
O=[N+]([O-])c1ccccc1/C=C/C=N/n1c(-c2ccccc2)n[nH]c1=S,-35,-1,13*,3,-21
COC(=O)c1cc(CSc2nnc(NC3CCCCC3)s2)oc1C,-34,6,11*,6,-32
FC(F)(F)c1cnc(NNC(=S)Nc2ccccc2)c(Cl)c1,nt,-17,nt,nt,nt
CCOC(=O)c1c(SCCN2CCCC2)n(-c2ccccc2)c(=S)n(-c2ccccc2)c1=O,14,-1,-4,-12,58*
COC(=O)CN(c1cc(OC)ccc1OC)S(=O)(=O)c1ccc(OC)c(OC)c1,-17,-1,9.2*,-2,11
